Assay [1] in a line: NCI Yeast Anticancer Drug Screen. Data for the rad50 strain (AID 155).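 Note: 0% = growth of vehicle-only cultures of the same strain.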 Particulars: S. cerevisiae rad50 strain growth inhibition; at 50.0 µM; hits give high values. Put shortly: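 A DNA repair-deficient yeast mutant serves as the test organism; compound-induced growth inhibition is calculated against vehicle-treated cells.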
A short description of assay [2]: NCI Yeast Anticancer Drug Screen. Data for the mec2-1 strain (AID 157). The note with it: S. cerevisiae mec2-1 strain, at 50.0 µM, hits give high values. The method in brief: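 Growth inhibition is read against vehicle-treated controls after compound exposure of the mec2-1 yeast strain, which is defective in DNA damage repair or cell cycle control.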
Assay [3] in a line: NCI Yeast Anticancer Drug Screen. Data for the sgs1 mgt1 strain (AID 161).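 Note: 0% = growth of cultures given vehicle only.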 Particulars: S. cerevisiae sgs1 mgt1 strain, at 50.0 µM, hits give high values. The method in brief:
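Yeast cells carrying a defined DNA-repair defect were exposed to test compounds. Growth inhibition was measured relative to vehicle-treated controls.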

Assay [4] can be described thus: NCI Yeast Anticancer Drug Screen. Data for the cln2 rad14 strain (AID 165).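 Note: 0% = growth equal to vehicle treated cultures.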 Particulars: S. cerevisiae cln2 rad14 strain, at 50.0 µM, hits give high values. The method in brief:
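Growth inhibition, relative to vehicle-treated controls, is the read-out. The test organism is a yeast strain with defined genetic alterations, cln2 rad14.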

Assay [5] in a line: NCI Yeast Anticancer Drug Screen. Data for the bub3 strain (AID 167). Particulars: S. cerevisiae bub3 mutant strain, at 50.0 µM, hits give high values. Put shortly: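 Inhibition values come from growth of compound-treated mutant yeast normalised to vehicle-treated controls.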
A short description of assay [6]: NCI Yeast Anticancer Drug Screen. Data for the mlh1 rad18 strain (AID 175). Particulars: S. cerevisiae mlh1 rad18 strain growth inhibition; at 50.0 µM; hits give high values. The method in brief:
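Cells of a genetically altered yeast strain, deficient in DNA damage repair, were treated with compound. Their growth was then compared with that of vehicle-treated cultures to give inhibition.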

This is part of a sample that, as a whole, favours compounds with a hit. Of some 79,000 tested, about 15% had one in any assay. A number with no mark means an inactive call. The source made the active and inactive calls. Cut-off read from the data, not from the text of the source: active = growth inhibition above about 70%; inactive = the rest.

In the case of `CC(=O)NCc1cccc[n+]1[O-]`, the growth inhibition in assay [1] was 14.8%; in assay [2] it was -12%; in assay [3], -3.8%; in assay [4], -59.3%; in assay [5], -6.85%; in assay [6], -7.2%.

On to `CC1=CC(=O)/C(=C/n2c(=S)sc3ccccc32)C(=O)O1`, for which the growth inhibition in assay [1] was -27.4%; in assay [2], 7.1%; in assay [3], 27.9%; in assay [4], 23%; in assay [5] it was -29.9%; in assay [6] it was 14.6%.

`O=[N+]([O-])c1nccn1CC(O)CN1CCCCC1` (stereo unspecified): the growth inhibition in assay [1] was 5.95%; in assay [2] it was -1.15%; in assay [3], 16.8%; in assay [4], -4.85%; in assay [5] it was -7.85%; in assay [6] it was 18.9%.

As for `O=C1CCC2=C(N1)C(=O)C=CC2=O`, the growth inhibition is 1.8% in assay [1]; 13.2% in assay [2]; -13.2% in assay [3]; -32% in assay [4]; -8.35% in assay [5]; 10.9% in assay [6].

Turning to `CC(=O)Nc1ccc2c(c1)C(P(=O)(OC(C)C)OC(C)C)c1ccccc1-2` (stereo unspecified), the growth inhibition in assay [1] is 6%; in assay [2], 19.6%; in assay [3], 18.1%; in assay [4], -1.4%; in assay [5], 34.4%; in assay [6], -2.8%.

In the case of `CN(C)Cc1c[nH]c2nc[nH]c(=O)c12`, the growth inhibition was -1.3% in assay [1]; -31.4% in assay [2]; -31.4% in assay [3]; 6% in assay [4]; -9.5% in assay [5]; -16.4% in assay [6].

In the case of `CCN(CC)c1ccc(N=C2C=CC(=O)C(NC(C)=O)=C2)c(C)c1`, the growth inhibition in assay [1] was -13.2%; in assay [2], -24.8%; in assay [3], 29.2%; in assay [4], -8.15%; in assay [5], 14.1%; in assay [6], 13.3%.

With `CCOC(=O)C(/C=N\C(=S)Nc1ccc(OCC)cc1)=C(/O)c1ccccc1`, the growth inhibition in assay [1] was -49.1%; in assay [2] it was -52.6%; in assay [3], -26.6%; in assay [4], -14.8%; in assay [5], -30.2%; in assay [6], 6.5%.

In the case of `CC(NC(=O)NCCCl)C1CC1` (stereo unspecified), the growth inhibition in assay [1] was -2.1%; in assay [2], 0%; in assay [3], -4.75%; in assay [4], -11.8%; in assay [5], -14.4%; in assay [6], -0.8%.

For the compound `COc1ccc(-c2cc(=O)c3cccc(CC(=O)O)c3o2)cc1OC`, the growth inhibition in assay [1] is 99.2% (active); in assay [2], 99.2% (active); in assay [3] it was 97.5% (active); in assay [4], 98.8% (active); in assay [5], 99.3% (active); in assay [6], 99.2% (active).

Consider `Cc1ccc(NC(=O)NCCCN2CCOCC2)cc1NC(=O)NCCCN1CCOCC1`, for which the growth inhibition in assay [1] is -11.8%; in assay [2], -22.6%; in assay [3] it was 3.85%; in assay [4] it was 17.2%; in assay [5], 8.3%; in assay [6] it was 7.05%.

Consider `O=C1c2ccccc2C(=O)N1Cc1ccc(CN2C(=O)c3ccccc3C2=O)cc1`, for which the growth inhibition in assay [1] was -9%; in assay [2], -3.75%; in assay [3] it was -16%; in assay [4], -12.2%; in assay [5] it was -1.55%; in assay [6], -11.1%.

Consider `NC(=O)O/N=C/c1ccc(Cl)cc1`, for which the growth inhibition in assay [1] was 2.8%; in assay [2] it was -16.8%; in assay [3], -13.1%; in assay [4], 10.3%; in assay [5], 17.1%; in assay [6], 9.8%.

Turning to `O=C1c2ccccc2C(=O)N1CC#CCN1C(=O)c2ccccc2C1=O`, the growth inhibition was -6.95% in assay [1]; -31.8% in assay [2]; 19.6% in assay [3]; -5.05% in assay [4]; -2.65% in assay [5]; -5.75% in assay [6].

Consider `CCCC[P+](C)(CC[P+](C)(c1ccccc1)c1ccccc1)c1ccccc1` (stereo unspecified), for which the growth inhibition is 36.3% in assay [1]; 80.8% (active) in assay [2]; 69% in assay [3]; 96.5% (active) in assay [4]; 98.1% (active) in assay [5]; 37.3% in assay [6].

For `COC(=O)C1CCC2C3CCCCC3CCC2C1(C)C(=O)OC` (stereo unspecified), the growth inhibition in assay [1] is -7.6%; in assay [2] it was 2%; in assay [3], -4.55%; in assay [4], -28.4%; in assay [5] it was 5.7%; in assay [6] it was 2.05%.

On to `Cc1cc(Cl)ccc1NC(=O)/C(Cc1nc2ccc(C(=O)c3ccccc3)cc2[nH]c1=O)=N/NC(=O)c1ccncc1`, for which the growth inhibition in assay [1] was 21.9%; in assay [2], 17.1%; in assay [3], 1.45%; in assay [4], -33.7%; in assay [5] it was 4.7%; in assay [6], 16.1%.

As for `CCc1c(Cc2[nH]c(Cc3[nH]c(C=O)c(C)c3CC)c(CC)c2CC)[nH]c(C=O)c1C`, the growth inhibition in assay [1] is 5.25%; in assay [2], -7.5%; in assay [3] it was -5.85%; in assay [4], -45.9%; in assay [5], -0.75%; in assay [6] it was -8.75%.

Turning to `COc1ccc(Nc2cc(N)nc(N)n2)c(=S)[nH]1`, the growth inhibition in assay [1] was 0.05%; in assay [2], -2.85%; in assay [3], -5.15%; in assay [4] it was 1.75%; in assay [5] it was 3.05%; in assay [6] it was -0.95%.

With `CC(Cl)(CCC(Cl)C(C)(C)Cl)C(=O)CBr` (stereo unspecified), the growth inhibition in assay [1] was 89% (active); in assay [2] it was 92.7% (active); in assay [3], 92.8% (active); in assay [4], 91.3% (active); in assay [5], 92.3% (active); in assay [6], 93.2% (active).

`Nc1ccc2c(c1)C(=O)c1c(F)c(F)c(F)c(F)c1-2`: the growth inhibition was 16.6% in assay [1]; -0.9% in assay [2]; -10.7% in assay [3]; -13.2% in assay [4]; 4.85% in assay [5]; 11.9% in assay [6].

The record behind these values is PubChem BioAssay (NCI).
